# Reference: ChEMBL document CHEMBL4513139, “CO-ADD screening of University of Strathclyde (UK) compounds”
# Fewer than 10 of roughly 21,000 compounds showed an effect of 50% or more. A selection follows. Potency and affinity values are given separately.
# System: Acinetobacter baumannii
# Details: Concentration 32 ug.mL-1; ASSAY_TEST Inhibition of Bacterial Growth; detection method Absorption (OD600); MEDIA CAMHB; plate type 384well; NBS; CORNING #3640; time 18 hr
row,Compound,Inhibition [%]
1,Cn1cc(NC(=O)c2cc(NC(=O)c3ccc(/C=C/c4cccc(F)c4)cc3)cn2C)cc1C(=O)NCCN1CCOCC1.O=C(O)C(F)(F)F,5.74
